According to PubChem BioAssay (NCI):
The panel holds about 79,000 compounds, 15% with a hit somewhere; the sample as a whole holds those more often. Values without a mark were called inactive. No stated cut-off is given here; in the data, active means growth inhibition above about 70%; inactive means the rest.

Assay: NCI Yeast Anticancer Drug Screen. Data for the mlh1 rad18 strain (AID 175)
Settings: S. cerevisiae mlh1 rad18 strain growth inhibition; at 50.0 µM; active compounds read high
Procedure, shortened: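 Cells of a genetically altered yeast strain, deficient in DNA damage repair, were treated with compound. Their growth was then compared with that of vehicle-treated cultures to give inhibition.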

Point of comparison: `CN(C)Cc1ccccn1`, growth inhibition 2.55%. Against it:
- C1Cc2onc(-c3noc4c3CCC4)c2C1 — lower, -14.6%
- O=[N+]([O-])c1c(Cl)ncnc1Cl — lower, -16.2%
- CN(C)c1ccc2c(N(C)C)cc(N(C)C)nc2c1 — lower, -12%
- COc1cc(OC)c2cc(C(=O)c3ccc(C#N)cc3)c(=O)oc2c1 — higher, 32.2%
- COc1cc(C(=O)N2CCN(c3ccccc3)CC2)c2ccccc2n1 — higher, 3.1%
- COc1ccc(/C=N/NC(=O)COCC(=O)N/N=C/c2ccc(OC)cc2)cc1 — lower, -25.6%
- CN=S(=O)(OCCCCCOS(=O)(=NC)c1ccc(C)cc1)c1ccc(C)cc1 (stereo not drawn) — lower, -34.9%
- CCOC(=O)/C(C#N)=C\c1c[nH]c2ccccc12 — higher, 59.2%
- CCC(=O)C1C(=O)c2ccccc2C1=O — higher, 20.4%
- CCNCC(C)(C)O — higher, 27.8%
- COC(CCCl)c1ccc(Cl)cc1 (stereo not drawn) — higher, 26.8%
- COc1cccc(C(=O)NNC(=O)c2cccc3ccccc23)c1 — lower, -20.9%
- O=c1nc(Nc2cccc(Cl)c2)oc2cc(Cl)oc(=O)c12 — higher, 42.6%
- Cc1cccc(C)c1NC(=S)/N=C\c1c(O)[nH]c(=O)[nH]c1=O — lower, -57.2%
- CCCCNC(=O)c1ccc(OCC)cc1 — lower, -0.1%
- CSc1cnc2ccccc2n1 — lower, -3.9%
- CC(=O)[C@@]1(O)CC[C@H]2[C@@H]3CC[C@@H]4CC(=O)CC[C@]4(C)[C@H]3[C@@H](O)C[C@@]21C — lower, -13.5%
